USP1 inh: inhibitors of human USP1/UAF1 deubiquitinase; recombinant USP1/UAF1, Ub-Rhodamine cleavage fluorescence; Potency, µM (top dose mostly 57.1 µM), inactives show at the top dose activity change, negative = inhibition, most hits filed as inhibitors; hit rate 0.23% among 390,000; also: % is scaled to controls: 0 for no effect and ±100 for the full control effect; nearly all actives have a fitted effect of over 60% in size
Target sequence (O94782 whole entry, looked up): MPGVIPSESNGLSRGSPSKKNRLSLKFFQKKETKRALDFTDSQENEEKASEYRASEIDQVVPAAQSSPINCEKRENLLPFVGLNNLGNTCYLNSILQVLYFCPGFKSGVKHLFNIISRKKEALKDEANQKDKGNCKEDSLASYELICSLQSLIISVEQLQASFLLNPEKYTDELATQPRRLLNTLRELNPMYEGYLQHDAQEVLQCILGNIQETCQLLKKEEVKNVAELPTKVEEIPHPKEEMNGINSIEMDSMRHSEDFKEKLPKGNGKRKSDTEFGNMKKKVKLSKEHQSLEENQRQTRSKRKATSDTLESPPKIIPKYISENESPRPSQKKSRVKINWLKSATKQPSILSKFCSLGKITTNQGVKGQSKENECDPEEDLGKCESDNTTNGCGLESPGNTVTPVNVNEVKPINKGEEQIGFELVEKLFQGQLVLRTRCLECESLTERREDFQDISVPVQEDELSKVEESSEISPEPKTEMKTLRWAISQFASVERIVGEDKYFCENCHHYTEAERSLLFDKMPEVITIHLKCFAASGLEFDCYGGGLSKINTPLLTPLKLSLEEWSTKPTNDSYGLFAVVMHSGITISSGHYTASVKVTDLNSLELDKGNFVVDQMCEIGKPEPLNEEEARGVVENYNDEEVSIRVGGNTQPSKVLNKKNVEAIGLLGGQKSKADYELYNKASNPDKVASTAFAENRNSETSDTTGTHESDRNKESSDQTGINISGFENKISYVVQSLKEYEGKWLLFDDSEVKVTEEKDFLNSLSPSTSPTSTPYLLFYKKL
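USP1/UAF1 complex at 1 nM was preincubated with compound for 15 min at room temperature, then Ub-Rho substrate (150nM final) was added. Fluorescence (480/540 nm) was read kinetically, 6 reads every 60 seconds.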
KAT2A inh: blocks human GCN5L2 histone acetyltransferase; GCN5L2 HAT assay, ThioGlo1 CoA-SH fluorescence; hit rate 0.21% among 390,000; Potency, µM (series often up to 58.9 µM), inactives show top-dose activity change, negative = inhibition, hits mostly inhibitors; Q92830; also: % is scaled to controls: 0 for no effect and ±100 for the full control effect
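GCN5L2 (20nM final) in 50mM HEPES, 0.1mM EDTA pH 7.5, 0.01% Tween-20 was preincubated 15 min at room temperature with compound, then given ThioGlo1 (50uM), H3(1-25) peptide (75uM) and acetyl-CoA (70uM); CoA-thiol fluorescence (Ex340/Em540) was read at 0 and 20 min.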
PLK1 PBD inh: blocks phosphopeptide binding to human PLK1 polo-box domain; hit rate 2.8% among 360,000; Plk1 PBD binding of FITC phosphopeptide, fluorescence polarization; Potency, µM, inactives show max response, negative = inhibition, most hits filed as inhibitors; P53350; also: series mostly up to about 57 µM; % is scaled to controls: 0 for no effect and ±100 for the full control effect; nearly all actives have a fitted effect of over 65% in size
TSG101-PTAP inh: blocks PTAP/TSG101 interaction to inhibit HIV-1 budding. Fluorescence polarization, FITC-PTAP peptide / Tsg101 binding. AID 493005. Potency, µM (titrated, usually from 115 µM), without a hit: top-dose activity change, negative = inhibition, hits mostly inhibitors. Q99816. 340,000 tested, under 10 active; active = well fitted inhibition curve with a large enough effect in the main read-out, with a control signal flat, not every such curve was filed as active; inconclusive = small, poorly fitted or top-dose-only effect, or effect the other way, or a change in a side signal; inactive = no such curve, though single readings can be large or run the other way; also: % of control where 0% means no effect
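Steps: Tsg101 binding domain dispensed (10 uM final), compounds pinned in DMSO, FITC-labeled PTAP-motif peptide added (50 nM final); after 20 min binding at room temperature, polarization measured.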
VDR inhibitor: blocks the human vitamin D receptor | hit rate 0.93% among 400,000 | P11473 | Potency, µM, inactives show max response, negative = inhibition, hits mostly inhibitors | VDR-SRC2-3 peptide fluorescence polarization, 2 h | AID 504847; also: % is scaled to controls: 0 for no effect and ±100 for the full control effect
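Compounds are added to VDR with labelled SRC2-3 coactivator peptide and held 2 h at room temperature. Inhibition of the VDR–peptide interaction is then read as a change in fluorescence polarization.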
* hit, by the source's call; i = inactive; ? = inconclusive; . = no result shown; ! = not active in a repeat; [ ] = another dose, or the depositor's remark. Compounds with a hit are over-represented: about 3% of the library has one in this group of screens. Unless noted, calls follow the shape of the dose curve; as a rule, active = well fitted curve in the direction sought with a large enough effect; inconclusive = small, poorly fitted or top-dose-only effect, or another doubt; inactive = no such curve, though single readings can be large; an effect the other way counts as inactive or inconclusive. Potency is read from the fitted curve at half-maximal effect.

SMILES | USP1 inh | KAT2A inh | PLK1 PBD inh | TSG101-PTAP inh | VDR inhibitor
CC(=O)Oc1ccc(Cn2c(C)c(C(=O)NCc3ccc4c(c3)OCCO4)sc2=O)cc1 | . | . | -2% | . | .
CCn1cc2nc(SCc3cccc(OC)c3)n(Cc3ccc(Cl)cc3)c(=O)c2n1 | -6% | -1% | . | . | -15%
Cc1ccc2oc(=O)c3cc(C(=O)N4CCN(c5ccccc5)CC4)sc3c2c1 | -16% | -1% | . | . | -29%
CCOC(=O)c1sc2nccc(N(C)C)c2c1N=CNOCc1ccccc1 | -22% | -4%[0.501 µM] | -4% | -3% | -4%
COc1ccc(-c2cnnc(N/N=C/c3ccc(C)o3)n2)cc1 | -17% | -4% | 6µM* | -2% | 45µM*
CCOC(=O)C1=C(CC)Nc2ccccc2N=C1NC(=O)c1ccc(S(=O)(=O)N(C)C)cc1 | -4% | -1% | 2.7µM* | -1% | -13%
O=C(CC(Nc1cccc(Cl)c1Cl)C(=O)O)c1ccccc1 (stereo unspecified) | -21% | 3% | -10% | -2% | ?
COc1ccc(-c2cc(C(C)=O)c(C)n2CCC(=O)Nc2ccc(C)cc2Cl)cc1 | -25% | -4% | . | . | 5%
CCOc1ccc(-c2nn[nH]n2)cc1OCC | -9% | 1% | 3% | 0% | 43%
Cc1c(N=Cc2cc3c(cc2[N+](=O)[O-])OCO3)cccc1[N+](=O)[O-] | -11% | . | ? | -9% | 89µM*
CCOc1cc(/C=C2\C(=O)N(CCC#N)N=C2C)ccc1OCC(N)=O | -25% | -15% | 19µM* | -14% | -5%
CC(CCc1ccccc1)NS(=O)(=O)c1ccc(Cl)c(C(=O)O)c1 (stereo unspecified) | -11% | -1% | 24µM* | -1% | ?
S=c1[nH]nc(COc2ccccc2)n1/N=C/C(Cl)=C/c1ccccc1 | -29% | -16% | 24µM* | -2% | ?
O=S(=O)(Nc1ccc(NS(=O)(=O)c2ccccc2)c2ccccc12)c1ccccc1 | -11% | . | 5% | . | .
O=C(CCC(=O)OCc1ccc(C(=O)Oc2ccc(Cl)cc2)cc1)Nc1ccccc1 | 1% | -6% | -8% | 1% | -3%
CCOc1ccc(NC(=O)CSc2nc3ccsc3c(=O)n2C(C)CC)cc1 (stereo unspecified) | 7% | 7% | . | . | -3%
Cc1cc2nnc(SC(C)C#N)n2c2ccccc12 (stereo unspecified) | -4% | 0% | 21µM* | -1% | -23%
Cn1c2ccccc2c2c(C(=O)N3CCN(c4ccc(F)cc4)CC3)cn(C3CCCCC3)c(=O)c21 | -7% | -14% | . | . | -6%
CCNC(=S)N1CCC(C(=O)c2ccc(F)cc2)CC1 | 0% | . | -14% | . | .
Clc1ccc(SCCCCN2CCOCC2)cc1 | -18% | 0% | 1% | -2% | -9%
Cc1ccccc1C(=O)Nc1cccc(NC(=O)c2ccc(C(C)(C)C)cc2)c1 | -24% | 0% | . | . | 50µM*
CCOC(=O)CSc1nc2c(sc(=S)n2-c2ccccc2)c(=O)n1-c1ccc(OC)cc1OC | -5% | -3% | 4.7µM* | -5% | ?
COC(=O)C1=C[C@@H](C(=O)OC)[C@@H]2C3=C(C(=O)[C@@]2(C)NC(=O)c2ccccc2)[C@H](C)[C@@H]2C(=O)N(Cc4ccccc4)C(=O)[C@@H]2[C@@H]3C1 | . | . | . | . | -19%
NS(=O)(=O)c1ccc(CNC(=O)/C=C/c2ccccc2)cc1 | -10% | -16% | 27µM* | 0% | -2%
O=c1nc(Nc2ccc(Br)cc2)sc2ccc([N+](=O)[O-])cc12 | -23% | 11% | -24% | -2% | 8%
SMILES | USP1 inh | KAT2A inh | PLK1 PBD inh | TSG101-PTAP inh | VDR inhibitor
COC(=O)C1SCC2C(=O)N(Cc3ccc(Cl)c(Cl)c3)CC(=O)N21 (stereo unspecified) | -9% | -1% | 19µM* | -2% | ?
CCOC(=O)c1sc(NC(=O)C2c3ccccc3Oc3ccccc32)c(C#N)c1C | -32% | 0% | . | . | 79µM*
CN(C)c1ccc(-c2nccc(NCc3cccs3)n2)cc1 | . | -21% | . | . | -20%
CC(C)=C1C2CCC1C(C(=O)Nc1sc(C)c(-c3ccc(C(C)C)cc3)c1C(N)=O)C2C(=O)O (stereo unspecified) | -8% | -13% | 30µM* | -1% | -13%
Cc1[nH]c2ccccc2c1[C@H]1[C@@H](CC#N)C1(C)C | -19% | -6% | 30µM* | -2% | -7%
CCOc1ccccc1C(=O)Nc1c(NC)c2ccccc2oc1=O | -14% | -8% | . | . | 3%
COc1ccc(CN(C)CCCn2cnc(C(=O)Nc3ccc(C)c(C)c3)n2)cc1OC | -8% | . | 0% | 0% | 7%
S=c1nc(-c2ccc(Br)cc2)[nH]c2ccccc12 | ? | 0% | 12µM* | -1% | ?
O=C(O)C1NCCN(C(=O)c2ccc3c(ccc4ccccc43)c2)C1C(=O)O (stereo unspecified) | . | -10% | . | . | -1%
CCN(CC)c1ccc(/C=C2/C(=O)c3ccc(C(=O)O)cc3C2=O)cc1 | 13µM* | -13% | 6% | ? | -1%
CCOC(=O)Cc1csc(NC(=O)NC2(C(F)(F)F)Oc3cc(Cl)c(Cl)cc3O2)n1 | -14% | -2% | 21µM* | 1% | -5%
Cc1ccc(NC(=S)Nc2cccc(S(=O)(=O)Nc3c(C)n(C)n(-c4ccccc4)c3=O)c2)cc1 | -14% | -7% | ? | -2% | -7%
Cc1cccc(NNC(=S)Nc2ccccc2)c1 | -25% | . | ? | . | .
COc1cc(C(=S)N2CCOCC2)cc(OC)c1OC | -12% | -1% | 27µM* | -3% | ?
CN(C(=O)CSc1nnc(C2CC2)n1-c1ccccc1)C1CCS(=O)(=O)C1 (stereo unspecified) | -18% | -5% | 3% | -3% | 3%
N#CC(=C(/N)Sc1ccccc1N)/C(C#N)=C(/N)Sc1ccccc1N | . | -30% | . | . | .
S=c1nn[nH]c2ccccc12 | -30% | . | 27µM* | 0% | -14%
C#CCNC(=O)C1=C[C@H](C)C[C@H](OCc2ccc(CO)cc2)O1 | -22% | . | -7% | -2% | -3%
CC(NC(=O)C1CCN(CCOc2ccc(Cl)cc2)CC1)c1cccc2ccccc12 (stereo unspecified) | . | . | -17% | . | .
Cc1ccccc1Cn1c(Oc2ccccc2F)nc2c1c(=O)n(C)c(=O)n2C | -5% | 0% | . | . | 3%
CCn1nc(CC(C)C)cc1C(=O)N1CCCC(Nc2ccc(OC)cc2)C1 (stereo unspecified) | -3% | -3% | 27µM* | -9% | -30%
N#CCCn1c(=O)c(-c2cccs2)nc2cnc(N3CCOCC3)nc21 | . | -10% | . | . | -12%
Cc1cc(Br)ccc1OCCCCNC(C)(C)C | -16% | -9% | 27µM* | -4% | ?
CN(C)c1ccc(/C=N/n2c(COc3ccccc3)n[nH]c2=S)cc1 | -3% | -17% | 11µM* | 0% | -13%
CC(C)=CCC/C(C)=C/CC/C(C)=C/CSCC(=O)O | . | ? | . | . | -8%
COc1ccc(C(=O)NCC(c2cccnc2)N2CCN(c3ccc(F)cc3)CC2)cc1 (stereo unspecified) | 1% | -15% | . | . | 1%
S=C(NNC(=S)Nc1ccc(Cl)cc1)NNc1ccccc1 | -25% | . | 7.5µM* | . | .
